The supplement of paper PMC7156485
Values without a mark were called inactive.

These compounds were tested on HCC1569 (assay: H1.0 immunofluorescence intensity relative to DMSO (% of DMSO); higher = stronger H1.0 induction, active = 140 or more). Settings: concentration: 10 µM; 24 h.
In short: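 Six fields per well were imaged at ×10 after the cells were fixed in 3.7% formaldehyde and stained with a rabbit anti-H1.0 antibody, an AlexaFluor 647 secondary and DAPI. The HCC1569 and TDF cells had been plated at 800 per well in 384-well plates (RPMI, 10% FBS) and treated in triplicate with compounds at 10 µM for 24 h at 37 °C. The values are the median of replicates of H1.0 nuclear intensity or cell number, as percent of the plate control. Smoothing for positional effects was applied to HCC1569 data.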
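Note: TDF is a line of transformed human dermal fibroblasts of mesenchymal origin.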

SMILES | H1.0 immunofluorescence intensity
COc1cc2c(c(OC)c1OC)-c1c(cc(OC)c(OC)c1OC)C[C@](C)(O)[C@@H](C)C2 | 100
COc1cccc(/C=N/CC/N=C/c2cccc(OC)c2[O-])c1[O-].[Cl-].[Mn+2] | 108
Cc1cccc(C(=O)NCN2CCN(c3ccccc3C#N)CC2)c1.O=C(O)C=CC(=O)O [PD 168,077 maleate] | 99.3
CCCCCCCCCCCCCCCC(=O)OC(CC(=O)O)C[N+](C)(C)C.[Cl-] (racemic) [Palmitoyl-DL-Carnitine chloride] | 110
O=C1CN(/N=C/c2ccc(-c3ccc([N+](=O)[O-])cc3)o2)C([O-])=N1.[Na+] | 111
CC1C(NC(=O)C(=NOC(C)(C)C(=O)O)c2csc(N)n2)C(=O)N1S(=O)(=O)O (configuration not stated) [Aztreonam] | 103
O=C(COc1ccc(Cl)cc1)NC1CCC(NC(=O)COc2ccc(Cl)cc2)CC1 (configuration not stated) | 92.9
COc1ccc(C2Sc3ccccc3N(CCN(C)C)C(=O)C2OC(C)=O)cc1 (configuration not stated) [Diltiazem] | 101
Cn1c(=O)c2c(ncn2CC2OCCO2)n(C)c1=O [Doxofylline] | 104
CC(C)NCC(O)COc1cccc2ccccc12.Cl [(S)-Propranolol hydrochloride] | 230 (active)
COc1cc(CC2C(=O)OCC2Cc2ccc(OC)c(OC)c2)ccc1O (configuration not stated) | 156 (active)
COc1ccc(CC(=O)NC(N=C(NC#N)Nc2cccc3ncccc23)C(C)(C)C)cc1OC (configuration not stated) | 96.8
Cl.FC(F)(F)c1cc(COC2CCCNC2c2ccccc2)cc(C(F)(F)F)c1 [L-733,060 hydrochloride] | 118
COc1ccc(C2CNC(=O)C2)cc1OC1CCCC1 (configuration not stated) [Rolipram] | 110
O=c1[nH]c2ccccc2c2ccccc12 [6(5H)-Phenanthridinone] | 104
Cl.Cl.c1ccc2c3c([nH]c2c1)C1C2CCC(C4CCCNC42)N1CC3 (configuration not stated) | 101

SMILES | H1.0 immunofluorescence intensity
OCC1OC(n2cnc3c(Nc4ccccc4)ncnc32)C(O)C1O (configuration not stated) [N6-Phenyladenosine] | 104
NCCC(O)(P(=O)([O-])O)P(=O)([O-])O.O.O.O.O.O.[Na+].[Na+] [Pamidronate.2Na.5H2O] | 107
O=c1c(O)c(-c2ccc(O)c(O)c2)oc2cc(O)ccc12 [Fisetin] | 101
C[N+](C)(C)CCOC(=O)CCC(=O)OCC[N+](C)(C)C.[Cl-].[Cl-] [Succinylcholine chloride] | 84.7
CCCCCC=CCC1OC1C(O)C=CCC=CCCCC(=O)O (configuration not stated) [Hepoxilin B3] | 93.1
C1COC(NC(C2CC2)C2CC2)=N1 [Rilmenidine hemifumarate] | 107
COC(=O)Nc1nc2ccc(Sc3ccccc3)cc2[nH]1 [Fenbendazole] | 177 (active)
N=c1nc(N2CCCCC2)cc(N)n1O [Minoxidil] | 103
Cc1cc2cc3c(C)cc(=O)oc3c(C)c2o1 [4,5',8-Trimethylpsoralen] | 87.5
O=C(Nc1cccc(Nc2ncc(Br)c(NCCc3cnc[nH]3)n2)c1)N1CCCC1 | 109
NC(=O)c1cccc(NC(=O)/C=C/c2c[nH]c3ccccc23)c1 [(E)-3-(3-(1H-indol-3-yl)acrylamido)benzamide] | 118
CC(=O)OC1(C(C)=O)CCC2C3C=C(Cl)C4=CC(=O)C5CC5C4(C)C3CCC21C (configuration not stated) [Cyproterone Acetate] | 99.8
CCc1ccc(CCOc2ccc(CC3SC(=O)NC3=O)cc2)nc1 (configuration not stated) [Pioglitazone] | 102
O=C(O)c1ccc(SC2=NS(=O)(=O)c3ccccc32)cc1 [4-((1,1-dioxidobenzo[d]isothiazol-3-yl)thio)benzoic acid] | 98.7
CC1=CCCC(C)(O)C=CC(C(C)C)C(OC(=O)c2ccc(O)cc2)C1 (configuration not stated) [Feroline] | 93.3
CN(C)CC=C(c1ccc(Br)cc1)c1cccnc1.Cl.Cl [Zimelidine dihydrochloride] | 116
